± gives the standard deviation of the averaged measurements. Over roughly 33,000 sequences, “E-score (rank enrichment, -0.5 to 0.5)” has its median near -0.0043; the highest 2% begin near 0.24. The full list was thinned out, with the highest values kept by preference.
What follows are sequences tested on 2Sp-muMax20 (muMax20 with two 2,6-bis(methyl)pyridine Cys staples) (assay: PBM 8-mer E-score (E-score (rank enrichment, -0.5 to 0.5)); higher = stronger preferential binding).
Method: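 Protein binding microarray (universal PBM chip covering all 10-mers in fixed probe flanks) with chemically synthesized human Max(13-93) bHLH-LZ analogs (not full-length Max) bearing noncanonical residues (hArg, Tha, Aib, Nle at 65) and aromatic Cys staples. Read-out per 8-mer (and its reverse complement): E-score (rank-based enrichment, -0.5 to 0.5) and Z-score of median probe intensity.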

| Sequence | PBM 8-mer E-score |
| --- | --- |
| GCGCACTA | 0.0235 ± 0.033 |
| GATGCAGC | 0.0324 ± 0.041 |
| GCCCCTCC | 0.237 ± 0.036 |
| AATATAAT | 0.22 ± 0.015 |
| ATACATAC | 0.0484 ± 0.023 |
| CATGCTTC | 0.244 ± 0.013 |
| AGTACAAA | 0.134 ± 0.1 |
| AGGTGGCA | -0.0941 ± 0.015 |
| ATACTAGA | 0.26 ± 0.055 |
| CTCATTAC | 0.197 ± 0.087 |
| GATATTAA | 0.118 ± 0.0066 |
| ACCCGCCG | 0.131 ± 0.01 |
| AAAAGTGG | 0.159 ± 0.0062 |
| AGCAAGAT | -0.0742 ± 0.058 |
| ATGGCGTC | -0.112 ± 0.017 |
| CCACGCGA | 0.112 ± 0.0062 |
| AAATAGGG | 0.208 ± 0.0056 |
| ACAAGTAG | 0.00901 ± 0.018 |
| AATATGGA | 0.104 ± 0.011 |
| CTATTTCC | 0.26 ± 0.051 |
| CGAATGCA | 0.32 ± 0.04 |
| CAGCGGGG | -0.157 ± 0.043 |
| ACCCCATA | 0.107 ± 0.075 |
| ATCACTTG | 0.101 ± 0.072 |
| ATTGATTA | 0.124 ± 0.078 |

| Sequence | PBM 8-mer E-score |
| --- | --- |
| ATTCGCCC | 0.0547 ± 0.0036 |
| ACCCCACC | 0.236 ± 0.05 |
| CGATTGCA | 0.000985 ± 0.025 |
| TAAATAAA | 0.129 ± 0.012 |
| AAAATTAT | 0.252 ± 0.027 |
| ACACACTA | 0.158 ± 0.0088 |
| GTATAAGA | 0.171 ± 0.024 |
| AATTGATC | 0.0176 ± 0.058 |
| ATTGAAGA | 0.237 ± 0.023 |
| CCTCAGAG | -0.228 ± 0.044 |
| ATTAACTA | 0.16 ± 0.003 |
| ATTCATTA | 0.176 ± 0.007 |
| ATTTGTTG | 0.266 ± 0.034 |
| TGTTAGAA | 0.125 ± 0.12 |
| AAAAGGTG | -0.103 ± 0.028 |
| ATCCCAAA | 0.0771 ± 0.056 |
| ACGGCTAA | -0.0509 ± 0.014 |
| CCGTTACC | -0.0555 ± 0.027 |
| ATATATAT | 0.116 ± 0.091 |
| GCCCTCCA | -0.00293 ± 0.051 |
| GATATATC | 0.102 ± 0.037 |
| GACTTGTA | 0.124 ± 0.17 |
| GTGCAATA | 0.0506 ± 0.012 |
| CACTGACA | -0.147 ± 0.062 |
| CTCCTCTA | -0.151 ± 0.013 |

| Sequence | PBM 8-mer E-score |
| --- | --- |
| TGGGGAAA | 0.306 ± 0.022 |
| CACGAAAC | 0.164 ± 0.018 |
| CGCGCGTA | 0.176 ± 0.021 |
| GAATCATC | -0.0799 ± 0.064 |
| CAGAAAAG | 0.0222 ± 0.11 |
| ATAATCAC | 0.0279 ± 0.026 |
| ACCACGCG | 0.363 ± 0.023 |
| CCCGTACG | -0.0914 ± 0.052 |
| CCGAAGCA | 0.0942 ± 0.036 |
| CAACTATA | 0.203 ± 0.018 |
| TCGTCTCA | -0.0634 ± 0.048 |
| CCCGCCCA | 0.396 ± 0.012 |
| AGACCAAC | -0.0312 ± 0.013 |
| AGGGTATG | 0.178 ± 0.066 |
| ACGCCCCG | -0.107 ± 0.028 |
| AACGCGTG | 0.13 ± 0.022 |
| CACGCGAC | 0.277 ± 0.013 |
| AAGGCGCC | 0.175 ± 0.087 |
| TATTCTAA | 0.246 ± 0.003 |
| ATTTGGGA | 0.173 ± 0.068 |
| ATGTATTA | 0.21 ± 0.014 |
| ATGCATCG | 0.0497 ± 0.074 |
| ATAAATAT | 0.263 ± 0.021 |
| CCATCGGG | -0.247 ± 0.14 |
| AGTGGGTA | 0.166 ± 0.0072 |

| Sequence | PBM 8-mer E-score |
| --- | --- |
| AGCATGCC | 0.0906 ± 0.028 |
| AACTATTG | 0.24 ± 0.051 |
| CGGCACCC | -0.139 ± 0.13 |
| ATGATAGC | 0.278 ± 0.023 |
| CATGCATA | 0.207 ± 0.0092 |
| GCGCCCCA | 0.135 ± 0.0094 |
| AAGTGGGG | 0.1713 ± 0.001 |
| CTGTAATC | 0.0629 ± 0.045 |
| CATAGCAC | 0.301 ± 0.019 |
| CTGTTTAC | 0.0257 ± 0.014 |
| AAGCCAGT | -0.0999 ± 0.034 |
| ATAACAGG | -0.0186 ± 0.03 |
| CGCCAGCA | -0.199 ± 0.1 |
| GCACATAA | 0.121 ± 0.02 |
| CGTCCGCA | -0.0773 ± 0.074 |
| CATGCACG | 0.0888 ± 0.024 |
| GGCCGTAC | 0.0557 ± 0.032 |
| ACATGCAT | 0.333 ± 0.0087 |
| GTGTGGAA | 0.118 ± 0.01 |
| ACGTTATC | 0.034 ± 0.046 |
| CCTCAAAG | -0.168 ± 0.0062 |
| GGCGTGCA | 0.11 ± 0.047 |
| AAGGCCTA | 0.00342 ± 0.048 |
| CAGTCATG | 0.0672 ± 0.14 |
| AATATACA | 0.272 ± 0.012 |

| Sequence | PBM 8-mer E-score |
| --- | --- |
| GAGCTTAC | 0.0525 ± 0.066 |
| CTCTTCAC | 0.129 ± 0.00049 |
| ACTGTGGC | -0.025 ± 0.13 |
| ACGCATAT | 0.333 ± 0.011 |
| CTCACGCA | 0.12 ± 0.049 |
| CACTGTGC | -0.123 ± 0.011 |
| ATTCTCAC | 0.0448 ± 0.078 |
| GAGGGTTA | 0.064 ± 0.0085 |
| CAACCCAA | 0.0124 ± 0.094 |
| AGTAATAC | -0.0935 ± 0.039 |
| ACCTAAGT | -0.0381 ± 0.043 |
| AGTGTACA | 0.138 ± 0.071 |
| TAATAAAA | 0.231 ± 0.053 |
| AGGATCAC | 0.0434 ± 0.0027 |
| AAAAGCGA | 0.147 ± 0.046 |
| ACCGGTCC | -0.324 ± 0.028 |
| ATAGAATA | 0.171 ± 0.011 |
| ATAATGTC | 0.0928 ± 0.013 |
| GTAAACTA | 0.175 ± 0.032 |
| TATAATCA | 0.248 ± 0.026 |
| CCGTGGGC | -0.2115 ± 0.0018 |
| GGTTGCAA | 0.0477 ± 0.016 |
| CGCTACCA | -0.1194 ± 0.00063 |
| CATAATGG | 0.153 ± 0.026 |
| GGTGATCA | 0.0137 ± 0.0046 |

| Sequence | PBM 8-mer E-score |
| --- | --- |
| ATATTGCC | 0.238 ± 0.0041 |
| GTTACCGA | -0.284 ± 0.013 |
| AGGGTATA | 0.24 ± 0.0057 |
| ATCCAGTA | 0.134 ± 0.028 |
| GCGCGCGA | 0.149 ± 0.071 |
| GTCTCTCA | -0.0452 ± 0.0099 |
| ATTAATTA | 0.312 ± 0.065 |
| AATGTAAT | 0.189 ± 0.0034 |
| AAGAGACA | 0.252 ± 0.042 |
| ATATTGTC | 0.121 ± 0.03 |
| ATCTTATC | 0.0505 ± 0.042 |
| ATTGTCTG | 0.0837 ± 0.039 |
| ATAATTAC | 0.297 ± 0.044 |
| AGAGGGCT | -0.00447 ± 0.07 |
| GACATGAC | 0.00058 ± 0.047 |
| GAAGTCTA | 0.0975 ± 0.1 |
| CCATTATC | 0.157 ± 0.04 |
| GCACATGA | 0.151 ± 0.036 |
| GGGGCAAA | 0.0419 ± 0.059 |
| AGTGGGGA | 0.245 ± 0.011 |
| CCCCTTCA | 0.248 ± 0.1 |
| TATAAATA | 0.203 ± 0.1 |
| ATCACGAG | -0.0973 ± 0.13 |
| CTATGATA | 0.0216 ± 0.058 |
| CCACTGAA | -0.0273 ± 0.065 |

| Sequence | PBM 8-mer E-score |
| --- | --- |
| AAACTTGC | 0.267 ± 0.039 |
| GAGGGTCC | -0.156 ± 0.027 |
| ACTGCTGC | 0.0474 ± 0.025 |
| GGATTACC | 0.0419 ± 0.024 |
| ATTTGGGG | 0.253 ± 0.052 |
| CTCGTTAA | 0.0752 ± 0.0062 |
| AAACCTGA | -0.0739 ± 0.087 |
| GAGGGCAA | 0.00807 ± 0.048 |
| GTTCCTCA | -0.0919 ± 0.021 |
| GACTACAC | 0.016 ± 0.034 |
| GCATGATA | 0.226 ± 0.0026 |
| ATCATATA | 0.254 ± 0.041 |
| ACACGCGC | 0.118 ± 0.046 |
| ACTATACA | 0.236 ± 0.052 |
| ACTGCCAA | 0.0746 ± 0.053 |
| CATATAAG | 0.168 ± 0.061 |
| CTAGAGTC | -0.122 ± 0.025 |
| CACACGCA | 0.0795 ± 0.072 |
| CCACAGTA | 0.0513 ± 0.067 |
| AATTATCT | 0.235 ± 0.023 |
| CAATATGG | 0.244 ± 0.044 |
| AGCCTCTG | -0.079 ± 0.05 |
| ACCATGTC | 0.0986 ± 0.05 |
